Sampled rows, rich in hits. Any-hit rate of the full collection: about 2.4%.
POLH inh: DNA polymerase eta (human) inhibition | Q9Y253 | recombinant Pol eta, fluorescent DNA replication assay | Potency, µM (highest dose often 114 µM), usual class: inhibitors | 390,000 compounds, 1.2% hits
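Pol eta (10 nM) was preincubated with compounds for 15 min at room temperature, after which fluorescent replication substrate (50 nM final) was added to start the reaction. Fluorescence was read kinetically at 0 and 10 min.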
Pol kappa inh: blocks human DNA polymerase kappa activity | Potency, µM (top dose mostly 107 µM), hits mostly inhibitors | AID 588579 | purified Pol kappa, fluorescent DNA synthesis assay, 10 min | 400,000 compounds, 0.53% hits
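Readout: fluorescence, taken kinetically at 0 and 10 min. Conditions: 10 nM Pol kappa, 15 min RT compound preincubation, 50 nM substrate final. Controls: enzyme-free buffer wells.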
Pol beta inh: blocks human DNA polymerase beta activity. P06746. Pol beta primer extension/strand displacement, fluorescence kinetic. Potency, µM (titrated, usually from 114 µM), most hits filed as inhibitors. 340,000 compounds, 1.3% hits
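Curves were derived by four-parameter Hill fits of normalized qHTS data. The kinetic fluorescent primer-extension read was taken at 0 and 10 min after 50 nM substrate, following a 15 min room-temperature preincubation of 10 nM enzyme with compounds.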
Pol iota inh: DNA polymerase iota (human) inhibition. 390,000 compounds, 1% hits. Potency, µM (top dose mostly 115 µM), usual class: inhibitors. AID 588590. Pol iota fluorescent replication assay, 10 min
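Fluorescent replication assay read twice, at 0 min and 10 min after adding 50 nM (final) substrate. Enzyme (10 nM) and compounds were first incubated 15 min at room temperature; enzyme-free buffer wells were negative controls.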
FEN1 inh: human FEN1 inhibition; P39748; Recombinant FEN1 flap cleavage, fluorescence, 15 min; Potency, µM (series often up to 114 µM), usual class: inhibitors; 390,000 compounds, 0.35% hits; AID 588795; note: nearly all actives have a fitted effect of over 65% in size
Target sequence (P39748 whole entry, looked up): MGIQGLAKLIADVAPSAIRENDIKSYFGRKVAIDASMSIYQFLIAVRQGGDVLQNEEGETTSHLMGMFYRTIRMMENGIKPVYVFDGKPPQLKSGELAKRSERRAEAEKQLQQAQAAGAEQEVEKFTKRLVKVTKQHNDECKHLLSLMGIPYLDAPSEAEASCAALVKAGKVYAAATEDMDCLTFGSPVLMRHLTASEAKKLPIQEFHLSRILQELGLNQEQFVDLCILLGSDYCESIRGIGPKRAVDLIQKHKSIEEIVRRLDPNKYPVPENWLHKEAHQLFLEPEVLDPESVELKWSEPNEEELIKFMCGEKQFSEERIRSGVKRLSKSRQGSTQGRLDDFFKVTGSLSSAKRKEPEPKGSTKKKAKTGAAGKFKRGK
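Potency values derive from four-parameter Hill fits of normalized qHTS data. The reaction used 10 nM FEN1 preincubated 15 min at room temperature with compound, then 50 nM DNA substrate, read at 0 and 15 min.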
WRN helicase inh: WRN helicase (human) inhibition; WRN helicase unwinding, fluorescent forked duplex, kinetic; Potency, µM (titrated, usually from 114 µM), actives largely listed as inhibitors; Q14191; 360,000 compounds, 0.46% hits; note: nearly all actives have a fitted effect of over 55% in size
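WRN at 20 nM final preincubated with compound 15 min at room temperature; reaction started with 100 nM fluorophore/quencher forked duplex oligonucleotide and 2 mM ATP final. Unwinding followed kinetically by red fluorescence (ex 525, em 598 nm).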
Hits are given with their value; . = inactive; ? = inconclusive; / = no result given; ! = not active in a repeat; [ ] = remark or other dose. Calls come from the whole dose curve; as a rule, active = well fitted curve in the direction sought with a large enough effect; inconclusive = small, poorly fitted or top-dose-only effect, or another doubt; inactive = no such curve, though single readings can be large; an effect the other way counts as inactive or inconclusive.

SMILES	POLH inh	Pol kappa inh	Pol beta inh	Pol iota inh	FEN1 inh	WRN helicase inh
O=Cc1ccccc1OCCOc1ccccc1C=O	.	.	.	.	.	.
CCc1ccc(-n2nc(CO)c(C(=O)NCc3ccccn3)n2)cc1	.	.	.	.	.	/
O=c1c(O)c(-c2ccc(O)cc2O)oc2cc(O)cc(O)c12	7.94µM	4.23µM	4.47µM	3.98µM	28.2µM	/
O=[N+]([O-])C(=C1Nc2ccccc2N1)C(Cl)=C(Cl)Cl	.	.	.	50.1µM	.	.[11.6 µM]
O=C(Nc1ccc(F)cc1)c1ccc(=O)[nH]n1	.	.	.	.	.	.
Cc1ccc(OCc2cc(=O)n3c(-c4ccccc4)csc3n2)cc1	?	?	20µM	56.2µM	.	/
CC(=O)c1cccc(NC(=O)COc2cc3oc(=O)c(CC(C)O)c(C)c3cc2Cl)c1 (centres undefined)	?	.	?	56µM	.	.
CC(/C=N/n1c(-c2ccco2)n[nH]c1=S)=C\c1ccco1	?	.	28.2µM	?	.	.
CCCC[n+]1c(/C=C/c2ccc(N(C)C)cc2)sc2ccccc21	/	?	/	50.1µM	50.1µM	/
CC1(C)[C@@H](O)CC[C@]2(C)[C@H]3C(=O)C=C4[C@@H]5C[C@@](C)(C(=O)O)CC[C@]5(C)CC[C@@]4(C)[C@]3(C)CC[C@@H]12	.	34µM!	.	.	.	.
O=c1cc(-c2ccccc2)nc2cc(-c3ccco3)[nH]n12	.	.	50.1µM	.	.	.
O=C(O)Cc1sc(Nc2cccc3ccccc23)nc1-c1ccccc1	.	.	/	.	.	.
CN(C)c1ccc(C=O)c(Cl)c1	/	.	/	.	.	/
O=C(NCc1ccco1)c1ccc(S(=O)(=O)N2CCCCC2)cc1	.	.	.	.	.	.
CCc1cc2c(=O)c(-c3nc4ccccc4n3C)coc2c(CN2CCCCC2C)c1O (centres undefined)	?	.	28µM	32µM	?	?
CS(=O)(=O)c1sc(C#N)c2c1C(=O)CC(c1ccccc1)C2 (centres undefined)	?	.	.	?	.	39.8µM
CCOc1ccc(/C=C2/SC(=O)NC2=S)cc1	.	?	?	89µM	?	?
O=C(O)CSC1=NS(=O)(=O)c2ccccc21	/	?	/	89µM	?	/
CC(C)C(=O)NC(C)C(c1cccs1)N1CCN(c2ccccc2)CC1 (centres undefined)	.	.	20µM	.	.	.
O=C(C[n+]1cccc2cc(Cl)ccc21)c1ccc2ccccc2c1	/	.	/	.	.	/
CC(C)C[C@@H](CNCC(=O)[C@H](Cc1c[nH]c2ccccc12)NC(=O)c1[nH]cnc1C(=O)N[C@@H](C)CN)NC(=O)c1nc[nH]c1C(=O)N[C@@H](CC(=O)O)C(=O)O	.	.	/	?	.	.
Cc1ccc(CNC(=O)c2cc(NS(=O)(=O)c3ccc(C)cc3)ccn2)cc1	.	.	?	.	.	/
Cn1c(=O)c2[nH]c(SCCN3CCOCC3)nc2n(C)c1=S	.	.	/	18µM	.	.
CC(=C/c1ccccc1)/C=N/NC(=O)c1ccccn1	.	.	63µM	.	.	.
Cc1ccc(-n2cc(C(=O)Oc3ccc(F)cc3)c3ccccc3c2=O)cc1	.	.	.	.	.	/
SMILES	POLH inh	Pol kappa inh	Pol beta inh	Pol iota inh	FEN1 inh	WRN helicase inh
O=C(Nc1nc2ccccc2c2nc3ccccc3n12)c1ccc(F)cc1	/	/	.	/	/	/
CCCCCCCCCC[n+]1ccc(/C=C/c2ccc(N(C)C)cc2)c2ccccc21	/	39.8µM	/	50.1µM	79.4µM	/
O=C(NNc1nc2c(F)cccc2s1)c1cc(=O)c2ccccc2o1	?	.	?	22µM	.	.
Cc1c(C)c2c(c(C)c1O)CCC(C)(COc1ccc(Cc3sc(=O)[nH]c3O)cc1)O2 (centres undefined)	/	.	/	/	/	/
Cc1ccc2nc(NC(=O)CSc3nccn3-c3ccc(Cl)cc3)sc2c1	.	.	25µM	?	.	/
NC(=O)CC1Nc2cccc3cccc(c23)NC1=O (centres undefined)	?	.	6.3µM	?	.	.
Cc1cccc(C(=O)OCC(=O)NCc2ccco2)c1	16µM	?	/	79µM	.	.[11.6 µM]
CCCC[C@@H]1C[C@H]1[C@@H](NC(=O)c1ccco1)c1ccc(C(=O)OC)cc1	31.6µM	.	/	.	.	.
Cc1ccc(CNc2ccc(N3CCOCC3)cc2)s1	.	.	.	?	.	.
CCCCN(C)CC(O)Cn1cc(/C=C/C(=O)c2ccc(OC)c(OC)c2)c2ccccc21 (centres undefined)	.	.	?	.	?	/
CC1=C(C(N)=O)C(c2cccs2)n2nc(-c3cccc(C)c3)nc2N1 (centres undefined)	.	.	.	.	.	.
COc1ccc(N2CCN(C(=O)c3ccc(NC(=O)C4=CSCCO4)cc3)CC2)cc1	.	.	.	35.5µM	.	.[11.6 µM]
C#CCOCCOCCOCCNc1nc(N2CCN(C(=O)CCCCCCCCCCNC(=O)[C@H](CCCCN)n3cc(C)nn3)CC2)nc(N2CCN(C(=O)CCCCCCCCCCNC(=O)[C@H](CCCN=C(N)N)n3cc(C[C@@H](C)CC)nn3)CC2)n1	?	?	/	?	22µM	45µM
CCOc1ccccc1NC(=O)Cn1c(=O)n(CCCCC(=O)NCCCOC)c(=O)c2ccccc21	.	.	.	.	.	/
COc1cc(N)c2ncccc2c1Br	.	.	/	31.6µM	.	.[11.6 µM]
CCc1ccc(OCC(=O)NC(=S)Nc2ccc(C)cc2C)c(Br)c1	.	.	.	79µM	.	.
O=C(OCc1cc(=O)n2nc(-c3cccs3)sc2n1)c1ccccc1	79µM	.	35µM	79µM	.	/
CC(=O)N1CCc2cc(Br)cc(S(=O)(=O)N3CCC(C(=O)Nc4cccc(C)c4C)CC3)c21	.	.	45µM	?	.	/
CCN(CC)c1ccc(/C=C2\C=Cc3ccccc32)cc1	/	.	/	.	.	/
CCOC(=O)c1ccc(NC(=O)COc2cc3oc(=O)c(CC(C)O)c(C)c3cc2Cl)cc1 (centres undefined)	.	.	?	?	.	.
COC(=O)c1ccc([C@H]2Nc3ccc(S(=O)(=O)Nc4ccc(F)cc4)cc3[C@H]3C=CC[C@H]32)cc1	.	.	.	.	.	/
COc1cccc(NC(=O)CSc2nnc3c(n2)[nH]c2ccc(C)cc23)c1	.	.	.	.	.	.
CCOC(=O)N1CCN(c2cc(NCCC(=O)O)c3c4c(onc24)-c2ccccc2C3=O)CC1	3.2µM	18µM	25µM	?	?	.
CCOC(=O)c1cccc(NC(=O)c2cc3c(Cl)nc4ccc(C)cc4c3s2)c1	.	.	.	.	.	/
COc1ccc(C)cc1NC(=O)CSc1nnc(-c2ccco2)n1N	.	.	.	.	.	.
SMILES	POLH inh	Pol kappa inh	Pol beta inh	Pol iota inh	FEN1 inh	WRN helicase inh
CCCCn1c(SCC(=O)c2ccccc2)nc2sc3c(c2c1=O)CCCC3	.	.	.	.	.	/
COC(=O)c1ccccc1-c1ccc(/C=C2\C(=O)N(c3ccccc3)N=C2c2ccccc2)o1	.	.	.	.	.	.
Cc1cccc(NC(=O)CN2C(=O)N/C(=C/c3ccc(C)s3)C2=O)c1	.	.	.	.	.	.
CCn1c(Cl)c(C=O)s/c1=N\S(=O)(=O)c1ccccc1	.	.	?	?	.	39.8µM
O=C(NCCN1CCOCC1)c1ccc2c(c1)N(Cc1ccccc1F)C(=O)CS2	.	.	.	.	.	.
Cc1ccc2[nH]c(C)c(/C=C/c3cc[n+](C)cc3)c2c1	.	?	.	.	?	.
Cc1nc(-c2cccc(NC(=O)c3ccc(-n4nccc4C)cc3)c2)cs1	.	.	/	.	.	.
